Only some compounds are listed: those with a hit (about 5.9% of all), similar ones and a draw of the others.
TrxR1 substrate – qHTS Assay for Substrates of Mammalian Selenoprotein Thioredoxin Reductase 1 (TrxR1): qHTS | Thioredoxin reductase 1, cytoplasmic (Rattus norvegicus), O89049 | purified TrxR1 substrate turnover, NADPH consumption readout | Potency, µM (highest dose often 114 µM) | actives 0.01% (n = 390,000); also: nearly all actives have a fitted effect of over 50% in size
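Rat TrxR1, dispensed at 90 nM, was prereduced with 400 uM NADPH (final) for 5 min at ~22 deg C, then incubated with compound 15 min before 400 uM selenite. A first-read NADPH fluorescence drop versus no-compound background flagged substrates.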
RORgamma inh – qHTS for inhibitors of ROR gamma transcriptional activity | Drosophila S2 Gal4-RORgamma UAS-luciferase reporter, 20 h | Potency, µM (doses to about 53.6 µM), most hits filed as inhibitors | Nuclear receptor ROR-gamma (Mus musculus), P51450 | actives 5.4% (n = 310,000); also: nearly all actives have a fitted effect of over 60% in size
Target sequence (P51450 whole entry, looked up, the tested form may be a part): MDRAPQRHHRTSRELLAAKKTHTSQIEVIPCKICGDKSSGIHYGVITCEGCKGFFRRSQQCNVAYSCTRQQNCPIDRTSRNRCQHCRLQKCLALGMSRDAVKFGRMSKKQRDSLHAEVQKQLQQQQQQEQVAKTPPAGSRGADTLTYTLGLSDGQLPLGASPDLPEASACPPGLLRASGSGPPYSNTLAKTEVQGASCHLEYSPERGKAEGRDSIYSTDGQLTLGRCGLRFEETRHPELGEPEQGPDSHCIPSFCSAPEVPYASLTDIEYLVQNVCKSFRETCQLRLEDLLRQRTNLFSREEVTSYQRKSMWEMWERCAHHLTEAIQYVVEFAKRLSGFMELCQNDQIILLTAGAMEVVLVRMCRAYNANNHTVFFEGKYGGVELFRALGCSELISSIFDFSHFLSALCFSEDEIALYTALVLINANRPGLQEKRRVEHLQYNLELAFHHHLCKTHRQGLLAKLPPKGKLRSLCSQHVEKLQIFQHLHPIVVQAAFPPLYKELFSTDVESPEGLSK
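Schneider cells (Drosophila), stable Gal4 DBD–ROR gamma + UAS-luc; 1 hr cmpd preincubation; Cu2+ induction 700 uM final; 20 hr ambient; luminescence.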
TrxR1 inh – qHTS Assay for Inhibitors of Mammalian Selenoprotein Thioredoxin Reductase 1 (TrxR1): qHTS. Thioredoxin reductase 1, cytoplasmic (Rattus norvegicus), O89049. recombinant rTrxR1, NADPH fluorescence consumption, selenite substrate. Potency, µM (highest dose often 114 µM), actives largely listed as inhibitors. actives 1% (n = 390,000). AID 588453, 2011; also: nearly all actives have a fitted effect of over 65% in size
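Rat TrxR1 (90 nM in the dispensed reagent) was pre-reduced with 400 uM NADPH for 5 min at room temperature, then incubated with compound for 15 min. After 400 uM selenite was added, NADPH fluorescence (Ex 340/Em 450 nm) was followed for 8 min.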
VP16 counter – VP16 counterscreen qHTS for inhibitors of ROR gamma transcriptional activity. actives 3.5% (n = 310,000). Drosophila S2 Gal4-VP16 UAS-luciferase, luminescence, 20 h. Potency, µM (doses to about 53.6 µM), usual class: inhibitors;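 also: Gal4-VP16 expression switched on by copper sulfate through the metallothionein promoter; nearly all actives have a fitted effect of over 50% in size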
Coupling enz – qHTS Assay for Inhibitors of Fructose-1,6-bisphosphate Aldolase from Giardia Lamblia: Coupling assay counterscreen | coupling enzyme system counterscreen, AmpLite Red fluorescence | activity change, negative = inhibition, % at 58.2 µM, hits read low | actives 0.67% (n = 290,000) | AID 2472, 2010; in the data active = activity change below about -30%
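First, compound is pin-transferred into glyceraldehyde-3-phosphate coupling-enzyme reagent at 57.5 uM final and held 10 min at RT. Next, substrate, coupling system and AmpLite Red are added. After 20 min RT, fluorescence (525/598 nm) is read.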
GALK inh – qHTS Assay for Inhibitors of Human Galactokinase (GALK). P51570. Purified GALK, Kinase-Glo residual ATP luminescence. Potency, µM (highest dose often 57.5 µM), usual class: inhibitors. actives 0.007% (n = 270,000). AID 1868, 2009
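GALK at 5 nM final was combined with compound, 35 uM ATP and 100 uM galactose in HEPES pH8.0 with MgCl2 and DTT. The reaction ran one hour at room temperature before luminescent ATP detection.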
Numbers stand for hits; i = inactive; ? = inconclusive; nt = no result shown; [ ] = dose if it differs, or a comment. Unless noted, calls follow the shape of the dose curve; as a rule, active = well fitted curve in the direction sought with a large enough effect; inconclusive = small, poorly fitted or top-dose-only effect, or another doubt; inactive = no such curve, though single readings can be large; an effect the other way counts as inactive or inconclusive.

SMILES	TrxR1 substrate	RORgamma inh	TrxR1 inh	VP16 counter	Coupling enz	GALK inh
O=C(CSc1nnc(SCc2ccccc2)s1)N/N=C/c1c[nH]c2ccccc12	i	8.9µM	i	?	i	i
O=C(c1ccc(Cl)cc1)c1cn[nH]c1-c1ccccc1O	i	?	i	i	i	i
Cc1cccc(C(=O)NCCC(=O)Nc2ccc(C)c(F)c2)c1	i	i	i	i	i	i
Cc1oc(-c2cccc(Cl)c2)nc1CSCC(=O)O	i	10µM	i	5µM	i	i
NS(=O)(=O)c1cc2c(cc1Cl)NC(c1ccccc1OCC(=O)O)NS2(=O)=O (configuration not stated)	i	i	i	i	i	i
COc1ccc(NS(=O)(=O)c2cc(NC(=O)C3=NN(c4ccccc4)C(=O)CC3)ccc2C)cc1	i	nt	i	nt	nt	nt
Cc1cnc(C(=O)Nc2nnc(SCc3c(Cl)cccc3Cl)s2)cn1	i	2µM	i	5.01µM	i	i
CCOCc1cnc(C)nc1NCC(=O)c1c(C)[nH]c2ccc(OC)cc12	i	i	i	i	-49	i
O=C(O)[C@H](Cc1ccccc1)NC(=O)N1CCCCCC1	i	i	i	i	i	i
Cc1nc(SCC(=O)Nc2nc3ccccc3s2)c(C#N)c(C)c1C	i	0.355µM	i	?	i	i
O=C(NC(=S)Nc1ccc(S(=O)(=O)Nc2ncccn2)cc1)c1ccc(Br)cc1	i[11.4 µM]	i	i[11.4 µM]	i	i	i
Cc1ccccc1NC(=S)NC1CCN(Cc2ccccc2)CC1	i[11.4 µM]	18µM	i	?	i	i
Cn1c(C(=O)N2CCCc3ccccc32)cc2c(=O)n3ccccc3nc21	nt	i	nt	i	i	i
CCc1nc(SCc2ccc(OCC(C)C)cc2)n[nH]1	i	?	i	15.8µM	i	i
O=C(CC(=O)NCCc1ccccc1)NCCc1ccccc1	i	i	i	i	i	i
O=C(CSc1nnnn1Cc1ccccc1)c1ccc(F)cc1	i	i	i	i	i	i
O=C(N/N=C/c1ccccn1)c1ccc(Br)cc1	i	6.3µM	i	3.2µM	i	nt
CN(CC(=O)Nc1cccc(F)c1)C(=O)CSc1ccccc1F	i	i	i	i	nt	i
S=c1[nH]c2ccccc2n2c(=S)[nH]nc12	i	i	?	i	i	nt
O=C(CCS(=O)(=O)c1ccc(Br)cc1)Nc1ccccn1	i	i	44.7µM	i	i	i
CCCn1c(N)c(N(CCOC)C(=O)c2ccc(-c3ccc(Cl)cc3)o2)c(=O)[nH]c1=O	i	nt	i	nt	nt	nt
COc1ccc(S(=O)(=O)Nc2ccc3c(c2)C(=O)N([C@H](C)CO)C[C@H](C)[C@@H](CN(C)C(=O)NC(C)C)O3)cc1	i	nt	i	nt	nt	nt
COC(=O)c1ccc(NC(=S)NC2CCc3ccccc32)cc1 (configuration not stated)	i	7.9µM	i	?	i	i
COCc1nnc(NC(=O)c2ccc(S(=O)(=O)N3CCOCC3)cc2)o1	i	11µM	i	20µM	i	i
CC(C)CCNC(=O)c1cc2c(=O)[nH]c3ccccc3c2s1	i	i	i	i	i	i
SMILES	TrxR1 substrate	RORgamma inh	TrxR1 inh	VP16 counter	Coupling enz	GALK inh
COC(=O)c1ccccc1NCC(=O)c1ccc(OC)cc1	i	i	i	18µM	i	i
CC(Oc1cccc2cccnc12)C(=O)N/N=C/c1ccccc1 (configuration not stated)	i	i	i	i	i	i
Cc1cccc(N2C(=O)C(Cl)=C(Nc3c(C)n(C)n(-c4ccccc4)c3=O)C2=O)c1C	i	i	22µM	i	i	i
CCN1CCN(C(c2ccc(F)cc2)c2c(O)cc(C)n(CCOC)c2=O)CC1 (configuration not stated)	i	nt	?	nt	nt	nt
Cc1nc(C(F)(F)F)nc(Nc2ccc(Br)cc2)c1C#N	i	i	i	i	i	i
O=C(CSC(=S)N1CCOCC1)Nc1nc(=O)c2ccccc2s1	nt	13µM	nt	10µM	i	i
COc1ccc(NC(=S)Nc2ccc(C)c(Cl)c2)cc1OC	i	?	i	?	i	i
CCCCNCC(=O)Nc1sc(C)c(C)c1C(=O)OCC	i	13µM	i	?	i	i
Cc1cc(C)cc(NC(=O)c2cc(S(=O)(=O)NCc3ccco3)ccc2F)c1	i	i	?	10µM	i	i
CC(/C=C/c1ccco1)=N\NC(=O)c1cc(Cl)ccc1O	i	8.9µM	?	?	i	i
CCOc1cc2[nH]c(=S)n(CCC(=O)N3CCc4ccccc4C3)c(=O)c2cc1OCC	i	i	i	i	i	i
Cc1nc2cc(-c3ccccc3)sc2c(=O)n1N	i	0.71µM	i	1.6µM	i	?
O=C(O)c1ccc(Nc2c3ccccc3nc3ccccc23)cc1	i	?	i	20µM	i	i
Cc1nc2c(ccc3nc(NC(=O)C(c4ccccc4)c4ccccc4)sc32)s1	i	?	i	5µM	i	nt
CCCS(=O)(=O)c1c(S(=O)(=O)CCC)c2c(C)cccn2c1C(=O)N/N=C/c1cc(O)cc(O)c1	i	?	i	i	i	i
C/C(=N\NC(=S)Nc1ccc(C)cc1)c1cccc(N)c1	i	2.8µM	i	13µM	i	i
CCN(CC)c1nc2c(S(=O)(=O)c3cccc(Cl)c3)nnn2c2ccsc12	i	nt	i	nt	nt	nt
Cc1ccc(-c2cnc(NC(=O)CCC(=O)N3CCCCC3)n2C)cc1	i	3.5µM	i	7.9µM	i	i
CCc1cc(-c2n[nH]c(=S)n2-c2cccc(C)c2)cs1	i	0.32µM	i	0.56µM	i	i
NS(=O)(=O)c1ccc(-c2ccc(C=O)o2)cc1	i	i	i	i	i	i
Cc1ccc(C(=O)O)cc1N1C(=O)c2cccc3c([N+](=O)[O-])ccc(c23)C1=O	i	7.94µM	?	6.31µM	i	i
O=C1S/C(=C\C=C\c2ccco2)C(=O)N1c1ccc(O)cc1	i	i	?	i	i	i
CN(C)NC(=S)Nc1ccc(S(=O)(=O)N2CCCCC2)cc1	i[11.4 µM]	2.8µM	i[11.4 µM]	5.6µM	i	nt
Cc1oc2ccccc2c1-c1cn2c(n1)SCC2	i	?	i	?	i	i

From PubChem
